Data from PubChem BioAssay (NCI).
Compounds without any hit were thinned out: in the full panel of roughly 83,000, 20% have a hit.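 Growth was measured after 48 h exposure to one concentration of compound in 96-well plates. Values under 10 count as active.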 Unmarked numbers belong to inactive results. Active and inactive are the calls of the source.

Each compound was assayed on RXF 393 renal (assay: NCI-60 one-dose screen, 48 h (100 = growth as untreated, 0 = no growth, -100 = all killed)). Settings: 10 µM unless noted.

Row | Structure (SMILES) | growth
1 | O=C(Nc1cccc(-n2cc(-c3ccncc3)c(-c3ccc(O)c(Cl)c3)n2)c1)Nc1ccc(Cl)c(C(F)(F)F)c1 | -21% (active)
2 | CCOc1ccccc1C(=O)OCC(=O)Nc1cccc(S(=O)(=O)N(C)C)c1 | 64.6%
3 | Cn1c(N)c(N=O)c(=O)[nH]c1=O | 114%
4 | Cc1nn(-c2ccc(Br)cc2)c2nc3c(nc12)C(=O)C(=O)c1ccccc1-3 | 111%
5 | Cc1nn(-c2ccccc2)c2nc(Cl)c(/C=C/C(=O)c3ccccc3)c(-c3ccccc3)c12 | 103%
6 | S=C(Nc1ccc(C2=NCCN2)cc1)Nc1ccc(C2=NCCN2)cc1 | 101%
7 | COc1ccc(C(=O)/C=C/c2c(Cl)nc3c(c(C)nn3-c3ccccc3)c2-c2ccc(Br)cc2)cc1 | 101%
8 | Cc1c(C(N)=O)sc2c1c(=O)n(Cc1ccccc1)c1nnc(S(=O)(=O)CC(=O)Nc3ccc(Cl)cc3)n21 | 41.8%
9 | O=C1Nc2ccc(F)cc2/C1=C/c1nc(-c2ccc(F)cc2)n2ccccc12 | 108%
10 | CCOC(=O)C(C(C)=O)c1nc2sc3cc(Cl)ccc3n2c(=N)c1C#N (centres undefined) | 50.8%
11 | Cc1nn(-c2ccc(Cl)cc2)c2nc3c(nc12)c(=O)oc1ccccc13 | 136%
12 | Cc1nn(-c2ccccc2)c2ncc3c(c12)C(=O)N(Cc1ccccc1)C3=O | 68%
13 | OC(CCC(O)(c1ccccc1)c1ccccc1)(c1ccccc1)c1ccccc1 | 80%
14 | S=C(c1ccccc1)N1CCN(c2cccc(Cl)c2)CC1 | 108%
15 | COc1cc(OC)c2cc(C(=O)O)c(=O)oc2c1 | 105%
16 | Cc1c(C(N)=O)sc2ncn(Cc3ccccc3)c(=O)c12 | 106%

Row | Structure (SMILES) | growth
17 | O=C(COC(=O)[C@H](C[Se][Se]C[C@H](NC(=O)c1ccc(Br)cc1F)C(=O)OCC(=O)c1ccc(F)cc1)NC(=O)c1ccc(Br)cc1F)c1ccc(F)cc1 | -99.3% (active)
18 | CCOC(=O)C1C(=O)OC2CCCCC21 (centres undefined) | 119%
19 | COC(=O)[C@]1(CCSC)N[C@H](c2cn(-c3ccccc3)nc2C)[C@@H]2C(=O)N(c3ccccc3)C(=O)[C@@H]21 | 109%
20 | Cc1c(C(N)=O)sc2c1c(=O)n(Cc1ccccc1)c1nnc(SCC(=O)Nc3ccc(Cl)cc3)n21 | 38%
21 | O=C1OC(c2ccc(-c3ccccc3)cc2)=C/C1=C/c1cccs1 | 84.6%
22 | CCCCn1c(Cc2ccc(Cl)cc2)nc2cc(OC)c(OC)cc2c1=O | 90%
23 | Cc1[nH]n(C(N)=S)c(=O)c1N=Nc1ccc(F)c(Cl)c1 | 131%
24 | CCSc1nnc2n(Cc3ccccc3)c(=O)c3c(C)c(C(N)=O)sc3n12 | 103%
25 | NC(=O)SCC(=O)Nc1ccccc1-c1ccccc1 | 138%
26 | Cc1nn(-c2ccc(Cl)cc2)c2nc3c(nc12)C(=O)C(=O)c1ccccc1-3 | 89.6%
27 | O=C(c1ccccc1)c1ccccc1Cl | 111%
28 | COc1cc(OC)c2sc(-c3ccc(-n4cncc4-c4ccc(N)cc4)cc3)nc2c1 | 81.5%
29 | O=C(CSc1nc2c(n1Nc1ccccc1)-c1ccccc1SC2)Nc1nc(-c2ccc(Cl)cc2)cs1 | 98.8%
30 | OC(Cc1cccnc1)c1ccccc1 (centres undefined) | 114%
31 | N#Cc1c(N2CCOCC2)nc2sc3cc(Cl)ccc3n2c1=N | 72.7%

What follows are compounds tested on SF-268 CNS in the same assay as above. Settings: 10 µM unless noted.

Row | Structure (SMILES) | growth
32 | O=C(Nc1cccc(-n2cc(-c3ccncc3)c(-c3ccc(O)c(Cl)c3)n2)c1)Nc1ccc(Cl)c(C(F)(F)F)c1 | 3.1% (active)
33 | CCOc1ccccc1C(=O)OCC(=O)Nc1cccc(S(=O)(=O)N(C)C)c1 | 122%
34 | Cn1c(N)c(N=O)c(=O)[nH]c1=O | 110%
35 | Cc1nn(-c2ccc(Br)cc2)c2nc3c(nc12)C(=O)C(=O)c1ccccc1-3 | 101%
36 | Cc1nn(-c2ccccc2)c2nc(Cl)c(/C=C/C(=O)c3ccccc3)c(-c3ccccc3)c12 | 106%
37 | S=C(Nc1ccc(C2=NCCN2)cc1)Nc1ccc(C2=NCCN2)cc1 | 120%
38 | COc1ccc(C(=O)/C=C/c2c(Cl)nc3c(c(C)nn3-c3ccccc3)c2-c2ccc(Br)cc2)cc1 | 103%
39 | O=C1c2ccccc2-c2c1nc1ccccc1[n+]2[O-] | 98.2%
40 | Cc1c(C(N)=O)sc2c1c(=O)n(Cc1ccccc1)c1nnc(S(=O)(=O)CC(=O)Nc3ccc(Cl)cc3)n21 | 73.6%
41 | OCCOc1c(Cl)cc(Cl)cc1Cl | 103%
42 | O=C1Nc2ccc(F)cc2/C1=C/c1nc(-c2ccc(F)cc2)n2ccccc12 | 81.3%
43 | CCOC(=O)C(C(C)=O)c1nc2sc3cc(Cl)ccc3n2c(=N)c1C#N (centres undefined) | 64.6%
44 | Cc1nn(-c2ccc(Cl)cc2)c2nc3c(nc12)c(=O)oc1ccccc13 | 104%
45 | Cc1nn(-c2ccccc2)c2ncc3c(c12)C(=O)N(Cc1ccccc1)C3=O | 81.3%
46 | COc1cc(OC)c2cc(C(=O)O)c(=O)oc2c1 | 110%
47 | Cc1c(C(N)=O)sc2ncn(Cc3ccccc3)c(=O)c12 | 104%
48 | O=C1CN(CO)C(=O)CN1CO | 105%

Row | Structure (SMILES) | growth
49 | O=C(COC(=O)[C@H](C[Se][Se]C[C@H](NC(=O)c1ccc(Br)cc1F)C(=O)OCC(=O)c1ccc(F)cc1)NC(=O)c1ccc(Br)cc1F)c1ccc(F)cc1 | -74.1% (active)
50 | CCOC(=O)C1C(=O)OC2CCCCC21 (centres undefined) | 111%
51 | COC(=O)[C@]1(CCSC)N[C@H](c2cn(-c3ccccc3)nc2C)[C@@H]2C(=O)N(c3ccccc3)C(=O)[C@@H]21 | 114%
52 | Cc1c(C(N)=O)sc2c1c(=O)n(Cc1ccccc1)c1nnc(SCC(=O)Nc3ccc(Cl)cc3)n21 | 60.1%
53 | O=C1OC(c2ccc(-c3ccccc3)cc2)=C/C1=C/c1cccs1 | 88.5%
54 | Oc1ccccc1/C=N\Nc1ccccc1 | 61.8%
55 | CCCCn1c(Cc2ccc(Cl)cc2)nc2cc(OC)c(OC)cc2c1=O | 80%
56 | Cc1[nH]n(C(N)=S)c(=O)c1N=Nc1ccc(F)c(Cl)c1 | 92.2%
57 | CCSc1nnc2n(Cc3ccccc3)c(=O)c3c(C)c(C(N)=O)sc3n12 | 95.1%
58 | Cc1cc(C)c(OC(=O)CSc2nc3ccccc3c(=O)n2CCc2ccccc2)cc1C | 97.1%
59 | Cc1nn(-c2ccc(Cl)cc2)c2nc3c(nc12)C(=O)C(=O)c1ccccc1-3 | 89.3%
60 | O=C(c1ccccc1)c1ccccc1Cl | 109%
61 | COc1cc(OC)c2sc(-c3ccc(-n4cncc4-c4ccc(N)cc4)cc3)nc2c1 | 74.5%
62 | O=C(CSc1nc2c(n1Nc1ccccc1)-c1ccccc1SC2)Nc1nc(-c2ccc(Cl)cc2)cs1 | 47.2%
63 | CN=C(NC)N/N=C(C)\C=N\NC(=NC)NC | 99.5%
64 | N#Cc1c(N2CCOCC2)nc2sc3cc(Cl)ccc3n2c1=N | 94.4%
